Screens (PubChem BioAssay)
HT1080NT lethal – kills 2HG-producing HT-1080-NT fibrosarcoma cells | HT-1080-NT fibrosarcoma viability, CellTiter-Glo ATP luminescence, 48 h | Potency, µM (titrated, usually from 46.1 µM), inactives show at the highest dose activity, negative = less viability, most hits filed as cytotoxic | 360,000 compounds, 1.6% hits;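 note: NT is the 2HG producing partner of a matched IDH1 knockdown line; potency is the fitted concentration of half-maximal effect; 0% = DMSO-treated cells and -100% = media-only wells without cells; nearly all actives have a fitted effect of over 55% in size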
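Luminescent CellTiter-Glo readout after 48 hours of compound exposure at 37 degrees C defined viability of HT-1080-NT cells. Activity was normalized to DMSO wells and cell-free media wells; concentration-response curves were fitted and assigned curve classes.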
HT1080 IDH1KD tx – toxicity to HT-1080 IDH1 knockdown cells (counter line); HT-1080 IDH1 knockdown viability, ATP luminescence, 48 h; 360,000 compounds, 2% hits; Potency, µM (highest dose often 46.1 µM), without a hit: top-dose activity, negative = toxicity, most hits filed as cytotoxic;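 note: potency is the fitted concentration of half-maximal effect; 0% = DMSO wells and -100% = cell-free medium wells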
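% activity derives from luminescence (CellTiter-Glo), normalised to DMSO and no-cell wells. HT-1080-IDH1KD cells, 750/well, had 48 h compound exposure at 37 °C.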
12-LOX inh – ALOX12 (human) lipoxygenase inhibition; P18054; purified 12hLO, xylenol orange hydroperoxide absorbance; Potency, µM (series often up to 108 µM), inactives show at the top dose activity change, negative = inhibition, usual class: inhibitors; 580,000 compounds, 1.1% hits; AID 1671190; note: potency is the fitted concentration of half-maximal effect
Target sequence (P18054 whole entry, looked up): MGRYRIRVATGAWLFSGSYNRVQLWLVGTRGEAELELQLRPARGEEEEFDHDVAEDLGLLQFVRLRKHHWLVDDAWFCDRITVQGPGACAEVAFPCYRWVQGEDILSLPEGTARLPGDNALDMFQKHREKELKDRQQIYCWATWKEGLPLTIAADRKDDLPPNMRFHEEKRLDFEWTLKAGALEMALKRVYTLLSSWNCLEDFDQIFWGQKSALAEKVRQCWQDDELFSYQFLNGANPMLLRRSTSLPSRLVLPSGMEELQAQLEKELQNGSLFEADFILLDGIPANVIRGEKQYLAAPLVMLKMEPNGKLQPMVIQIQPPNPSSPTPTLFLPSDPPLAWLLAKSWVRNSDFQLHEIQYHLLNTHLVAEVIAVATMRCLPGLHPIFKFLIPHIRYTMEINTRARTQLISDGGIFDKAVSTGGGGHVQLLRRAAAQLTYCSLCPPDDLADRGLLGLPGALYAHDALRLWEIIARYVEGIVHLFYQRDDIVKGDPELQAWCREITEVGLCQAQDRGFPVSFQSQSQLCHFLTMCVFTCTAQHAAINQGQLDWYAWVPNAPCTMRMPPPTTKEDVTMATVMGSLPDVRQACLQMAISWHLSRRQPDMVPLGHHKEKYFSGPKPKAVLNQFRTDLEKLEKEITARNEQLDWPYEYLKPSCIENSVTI
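Purified human 12hLO at 150 nM in 25 mM Hepes, 0.01% Triton X-100, pH 7.0, preincubated 15 min at room temperature with compound. Reaction started with 40 uM arachidonic acid, 30 min at room temperature. Hydroperoxide measured by Fe-xylenol orange, 573/405 nm absorbance ratio.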
DT40 TDP1 no CPT – qHTS for Inhibitors of human tyrosyl-DNA phosphodiesterase 1 (TDP1): qHTS in cells in absence of CPT. Potency, µM (top dose mostly 46.2 µM), without a hit: at the top dose activity change, negative = growth inhibition, actives largely listed as inhibitors. DT40 Tdp1-/- hTDP1 cells, no CPT, ATP luminescence, 48 h. 420,000 compounds, 15% hits; note: potency is the fitted concentration of half-maximal effect; nearly all actives have a fitted effect of over 55% in size
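Readout: luminescence from CellTiter-Glo after 30 min in the dark at RT. Cells: DT40 Tdp1-/- with stable hTDP1, 400/well. Exposure: compounds alone, ≥48 hr, 37 °C.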
DT40 TDP1 CPT – DT40-hTDP1 cell growth loss with CPT. chicken DT40 Tdp1-/-;hTDP1 cells + 20 nM CPT, ATP luminescence, 48 h. 420,000 compounds, 12% hits. AID 686979. Potency, µM (titrated, usually from 46.2 µM), without a hit: top-dose activity change, negative = growth inhibition, most hits filed as inhibitors; note: potency is the fitted concentration of half-maximal effect; nearly all actives have a fitted effect of over 55% in size
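Chicken DT40 Tdp1-/- cells stably complemented with human TDP1 were seeded at 400 cells/well in medium containing 20 nM camptothecin, exposed to pin-transferred compounds, and grown at 37 °C for at least 48 hr. Viability was read as ATP luminescence.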
IL-1B inflam inh – blocks inflammasome-driven IL-1 beta release | THP-1 LPS/ATP IL-1B secretion, AlphaLISA, 16 h; active compounds read low | AID 743279 | 360,000 compounds, 4.7% hits | activity change, % at 57.5 µM; in the data active = activity change below about -50%; inconclusive = mostly about -30% to -49%
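THP-1 cells pretreated 1 hr with compounds (up to 57.5 uM final), then stimulated with LPS (250 ng/mL final) plus ATP (1.25 mM final); secreted IL-1B measured by AlphaLISA after 16 hr, decreased signal indicating inhibition.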
* = called active by the depositor; ? = inconclusive; . = no result given; [ ] = dose if it differs, or a comment. This excerpt belongs to a sample that is enriched for hits. Unless noted, calls come from the whole dose curve; as a rule, active = well fitted curve in the direction sought with a large enough effect; inconclusive = small, poorly fitted or top-dose-only effect, or another doubt; inactive = no such curve, though single readings can be large; an effect the other way counts as inactive or inconclusive. Unless noted, % is set by controls: 0 for no effect and ±100 for the full control effect.

SMILES	HT1080NT lethal	HT1080 IDH1KD tx	12-LOX inh	DT40 TDP1 no CPT	DT40 TDP1 CPT	IL-1B inflam inh
COc1ccc(OC)c(NC(=O)c2c(NC(=O)CNCc3ccco3)sc3c2CCC3)c1	8.3%	9.9%	0.0%	3.66µM*	-112.9%	-9.8
O=C1NC[C@H](Cc2ccc(O)cc2)N(C[C@@H]2CCCN2C[C@H](Cc2ccccc2)N2C[C@H](Cc3ccc(O)cc3)N(CC3CCCCCC3)C(=O)C2=O)C1=O	-28.8%	-18.4%	25.1µM*	?	?	-56.0*
Cc1cc2c(c(=O)o1)[C@@]1(C(=O)N(c3ccccc3)c3ccccc31)C1=C(CCCC1=O)O2	.	.	-8.2%	.	.	.
CCN(CC)CCN(C(=O)c1cc2ccccc2cc1OC)c1nc2ccc(F)cc2s1	18.4µM*	?	?	?	18.4µM*	-58.6*
COC(=O)CCCn1cc(CN2CC(N3CCN(Cc4cccc(C)c4)CC3)CS2(=O)=O)nn1 (stereo not drawn)	18.7%	8.9%	7.08µM*	-18.2%	-2.6%	57.2
Cc1ccc(O)c(C(=O)N(C)Cc2c(F)cccc2Cl)c1	.	.	39.8µM*	.	.	.
CCCn1c(CNc2ccc(Br)cc2)nc2ccccc21	0.7%	-7.1%	6.7%	?	23.1µM*	-28.3
CCOc1cc(C(N)=O)cc(Cl)c1OCC	-6.8%	-11.0%	4.5%	23.1µM*	?	-1.6
CCC(=O)N1CCc2cc(Br)cc(S(=O)(=O)N3CCN(c4ccccc4OC)CC3)c21	.	.	-24.7%	23.1µM*	?	.
COc1cc(C(=O)Nc2ccc3c(c2)N(C(=O)CCN(C)C)c2ccccc2CC3)cc(OC)c1OC	?	?	-0.2%	-1.4%	-1.3%	-59.9*
CCN(CC)N=Nc1ccc(S(=O)(=O)Nc2nc(C)cc(C)n2)cc1	10.4%	-4.1%	-11.3%	-23.8%	7.8%	12.8
O=C(NCc1cc(C(F)(F)F)ccc1Cl)c1cccc2c1C(=O)c1ccc(N3CCC(N4CCCCC4)CC3)cc1S2(=O)=O	-24.2%	-11.2%	?	2.91µM*	5.17µM*	91.6
COc1cc(C(=O)NC(=S)NCc2ccncc2)cc(OC)c1OC	-2.0%	0.8%	?	20.6µM*	?	-25.5
CCN(C(=O)c1cn(CC)c(=O)c2cc(OC)c(OC)cc12)c1ccccc1F	.	.	-8.1%	20.6µM*	-27.7%	.
Cc1nn2c(NCc3cccnc3)c3c(nc2c1-c1ccccc1)CCC3	-18.2%	?	0.0%	?	?	-75.6*
O=C(Nc1ccccc1)N1CC2(CCN(S(=O)(=O)c3ccccc3)CC2)C1	.	.	-8.7%[57.4 µM]	-14.7%	-3.8%	.
COc1ccc(Cl)cc1C(=O)N1CCC(c2n[nH]c(=O)n2-c2ccccc2)CC1	.	.	26.3%	.	.	.
O=C(CCC[C@@H]1[C@H]2CCCN3CCC[C@@H](CN1Cc1cccnc1)[C@@H]23)Nc1ccncc1	.	.	39.3%	.	.	.
Cc1nc2sccn2c1CN1CCC2(CC1)CC2C(=O)Nc1ccc2c(c1)OCO2 (stereo not drawn)	.	.	3.6%	?	-2.5%[9.04 µM]	.
CN(Cc1cccc(Cl)c1Cl)C(=O)CCN=C1NS(=O)(=O)c2ccccc21	.	.	7.0%	.	.	.
Cc1ccc(C)c(S(=O)(=O)N2CCN(C(=O)CCNS(=O)(=O)c3ccc(C)c(C)c3)CC2)c1	-8.8%	-25.1%	-0.5%	18.4µM*	?	-4.9
O=C(NCC1COc2ccccc2O1)C1CCCN(S(=O)(=O)c2cccc3cccnc23)C1 (stereo not drawn)	1.6%	-0.1%	317.3%	?	20.6µM*	-26.6
CCC(=O)Nc1ccc(C(=O)N/N=C/c2cccnc2)cc1	6.0%	9.0%	0.3%	22.8%	-8.5%	18.6
COc1cc(=O)n2c(c1C(=O)N1CCN(c3cc(C)ccc3C)CC1)CCCC2	.	.	50.6%	.	.	.
CC(C)N(Cc1nc(-c2ccc(Cl)cc2)no1)Cc1nccn1C	0.5%	-0.4%	2.0%	16.4µM*	?	-13.0
SMILES	HT1080NT lethal	HT1080 IDH1KD tx	12-LOX inh	DT40 TDP1 no CPT	DT40 TDP1 CPT	IL-1B inflam inh
CCN1C(=O)[C@H]2[C@@H](c3ccc(-c4ccc(C(C)=O)cc4)cc3)N[C@@](C)(C(=O)OC)[C@H]2C1=O	1.4%	8.9%	.	-24.4%	?	33.1
CCc1ccc(-n2c(SCc3ccccc3F)nc3[nH]ncc3c2=O)cc1	.	.	?	16.4µM*	20.6µM*	.
COc1ccccc1N1CCN(C(=O)c2oc3ccccc3c2NC(=O)C(C)Oc2ccccc2)CC1 (stereo not drawn)	.	.	-8.8%	16.4µM*	?	.
O=C(NCc1ccccc1)c1nnn2c1COC(c1ccc(Cl)cc1)C2 (stereo not drawn)	.	.	1.1%	.	.	.
CCS(=O)(=O)Nc1ccc(C(=O)CC2(O)C(=O)Nc3ccc(Br)cc32)cc1 (stereo not drawn)	0.5%	-2.6%	0.0%	6.51µM*	20.6µM*	31.9
Cc1ccc(-c2nnc(Nc3cccc(Cl)c3)c3ccccc23)cc1S(=O)(=O)N1CCCCC1	.	.	-3.7%	-22.3%	?	.
CN(C)S(=O)(=O)Oc1cccc(C(=O)Nc2ccc([N+](=O)[O-])cc2)c1	-21.6%	?	-2.3%	8.2µM*	?	7.9
CC(C)c1c(C#N)c(N)nc(SCC(=O)c2cc3ccccc3oc2=O)c1C#N	-2.5%	-5.7%	0.0%	?	?	-9.1
Cc1ccc(-c2onc(C)c2C)cc1S(=O)(=O)N1CCOc2ccc(Cl)cc21	.	.	2.1%	14.6µM*	?	.
COc1ccc(Cl)cc1NC(=O)CN(C)C(=O)c1cc2c(F)cccc2s1	?	?	-22.4%	6.51µM*	10.3µM*	39.1
CN(C)C(=S)NC(=O)C(c1ccccc1)c1ccccc1	0.9%	-0.2%	4.3%	?	8.2%	-15.6
CCOc1ccc(CCN2C(=O)C(=O)N([C@@H](Cc3ccccc3)CN3CCC[C@H]3CN3C(=O)C(=O)NC[C@@H]3CC(C)C)C[C@@H]2Cc2ccc(O)cc2)cc1	?	?	-160.3%	?	-91.2%	-53.0*
Cn1cccc1CN1CCC12Cc1ccccc1NC2=O (stereo not drawn)	.	.	17.7%[176 µM]	.	.	.
S=C(NCc1ccc2c(c1)OCO2)Nc1ccc(-c2nc3ccccc3[nH]2)cc1	?	?	?	18.4µM*	20.6µM*	?
COCC1CN(S(=O)(=O)c2ccc3c(c2)CCC3)CC12CCNCC2 (stereo not drawn)	.	.	26.7%	.	.	.
O=C(NCc1ccncc1)c1cccc(S(=O)(=O)N2CCc3ccccc32)c1	?	-17.4%	-10.2%	?	20.6µM*	-11.8
O=C(COC(=O)c1cc(S(=O)(=O)N2CCOCC2)c(Cl)cc1Cl)c1ccc[nH]1	-19.6%	-23.1%	9.0%	20.4%	-7.4%	-99.1*
